According to the supplement of paper PMC11732987, “Enantioselective OTUD7B fragment discovery through chemoproteomics screening and high-throughput optimisation” (Communications Chemistry, 2025):

Assays:
Experiment in all cases: log2 ratio of Biotin-Ahx-Ub-VS probe labelling (fragment/DMSO); higher = less target engagement (more negative = stronger competition), active = hit call of the paper (q ≤ 0.05, log2 ratio ≤ -1)
Conditions in all cases: compound concentration: 200 uM; treatment time: 3 h
USP19 = target: T1, USP19 (UniProt O94966)
T1 sequence (whole entry): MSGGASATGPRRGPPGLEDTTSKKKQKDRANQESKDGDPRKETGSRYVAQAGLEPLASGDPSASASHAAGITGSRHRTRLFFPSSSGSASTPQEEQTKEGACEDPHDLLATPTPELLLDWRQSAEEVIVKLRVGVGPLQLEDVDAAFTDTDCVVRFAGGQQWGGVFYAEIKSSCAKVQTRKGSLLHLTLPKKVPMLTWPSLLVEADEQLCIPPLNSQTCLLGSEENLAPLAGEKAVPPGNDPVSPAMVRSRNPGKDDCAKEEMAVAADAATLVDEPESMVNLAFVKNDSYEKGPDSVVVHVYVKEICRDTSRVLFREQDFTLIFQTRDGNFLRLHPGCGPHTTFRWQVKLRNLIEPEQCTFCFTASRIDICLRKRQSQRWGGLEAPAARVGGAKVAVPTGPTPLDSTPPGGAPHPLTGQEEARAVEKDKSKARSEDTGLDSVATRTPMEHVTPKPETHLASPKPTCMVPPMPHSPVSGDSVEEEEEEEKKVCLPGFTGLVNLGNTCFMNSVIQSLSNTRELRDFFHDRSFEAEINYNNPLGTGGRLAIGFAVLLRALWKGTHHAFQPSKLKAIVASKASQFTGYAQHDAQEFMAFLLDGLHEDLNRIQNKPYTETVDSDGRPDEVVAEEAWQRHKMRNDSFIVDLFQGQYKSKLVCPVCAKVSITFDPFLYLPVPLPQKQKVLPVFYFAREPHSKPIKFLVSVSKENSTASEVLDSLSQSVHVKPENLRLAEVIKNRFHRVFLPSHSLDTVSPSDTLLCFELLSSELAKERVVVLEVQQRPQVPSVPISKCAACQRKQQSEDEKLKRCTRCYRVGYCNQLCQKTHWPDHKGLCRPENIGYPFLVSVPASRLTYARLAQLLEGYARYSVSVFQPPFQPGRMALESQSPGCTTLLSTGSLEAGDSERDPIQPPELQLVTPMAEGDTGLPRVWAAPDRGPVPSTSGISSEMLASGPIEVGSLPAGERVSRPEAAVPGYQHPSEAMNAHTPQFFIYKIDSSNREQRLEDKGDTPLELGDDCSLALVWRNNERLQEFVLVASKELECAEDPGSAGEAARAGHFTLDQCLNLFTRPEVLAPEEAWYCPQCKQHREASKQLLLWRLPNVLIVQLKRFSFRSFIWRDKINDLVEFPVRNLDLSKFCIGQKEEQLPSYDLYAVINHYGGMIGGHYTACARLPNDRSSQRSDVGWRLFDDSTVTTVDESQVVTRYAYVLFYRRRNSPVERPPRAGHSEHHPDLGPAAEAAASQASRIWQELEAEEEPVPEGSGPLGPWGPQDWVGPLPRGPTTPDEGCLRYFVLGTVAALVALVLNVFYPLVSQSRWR
Summary of the method: (§1)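 Global-median-normalised Spectronaut label-free quantities were compared by unpaired t-test, and values are average log2 ratios of fragment over vehicle. Only proteins with ≥2 unique peptides were used. HEK293T lysate (495 µg per sample) was treated in triplicate with fragment at 200 µM or vehicle for 3 h and then with Biotin-Ahx-Ub-VS at 0.5 µM final for 1 h. Labelled DUBs were then NeutrAvidin-enriched, digested with LysC and trypsin, and run by diaPASEF LC-MS/MS.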

USP22 = target: T2, USP22 (UniProt Q9UPT9)
T2 sequence (whole entry): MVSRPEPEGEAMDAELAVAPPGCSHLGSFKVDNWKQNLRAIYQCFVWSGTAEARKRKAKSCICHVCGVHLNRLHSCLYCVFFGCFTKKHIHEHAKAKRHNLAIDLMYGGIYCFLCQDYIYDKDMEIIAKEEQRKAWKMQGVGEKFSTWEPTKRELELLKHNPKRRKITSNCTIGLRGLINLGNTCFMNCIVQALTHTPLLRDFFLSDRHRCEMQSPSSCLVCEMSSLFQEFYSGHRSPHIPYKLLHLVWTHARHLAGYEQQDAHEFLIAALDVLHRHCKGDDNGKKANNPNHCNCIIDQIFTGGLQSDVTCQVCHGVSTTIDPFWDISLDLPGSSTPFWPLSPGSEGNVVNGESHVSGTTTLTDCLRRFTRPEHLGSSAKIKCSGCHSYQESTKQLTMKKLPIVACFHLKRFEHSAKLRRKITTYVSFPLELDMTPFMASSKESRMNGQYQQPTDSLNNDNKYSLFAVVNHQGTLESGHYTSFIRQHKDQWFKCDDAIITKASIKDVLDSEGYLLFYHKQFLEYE
Summary of the method: as §1

USP24 = USP24 (UniProt Q9UPU5)
USP24, sequence (Q9UPU5 whole entry): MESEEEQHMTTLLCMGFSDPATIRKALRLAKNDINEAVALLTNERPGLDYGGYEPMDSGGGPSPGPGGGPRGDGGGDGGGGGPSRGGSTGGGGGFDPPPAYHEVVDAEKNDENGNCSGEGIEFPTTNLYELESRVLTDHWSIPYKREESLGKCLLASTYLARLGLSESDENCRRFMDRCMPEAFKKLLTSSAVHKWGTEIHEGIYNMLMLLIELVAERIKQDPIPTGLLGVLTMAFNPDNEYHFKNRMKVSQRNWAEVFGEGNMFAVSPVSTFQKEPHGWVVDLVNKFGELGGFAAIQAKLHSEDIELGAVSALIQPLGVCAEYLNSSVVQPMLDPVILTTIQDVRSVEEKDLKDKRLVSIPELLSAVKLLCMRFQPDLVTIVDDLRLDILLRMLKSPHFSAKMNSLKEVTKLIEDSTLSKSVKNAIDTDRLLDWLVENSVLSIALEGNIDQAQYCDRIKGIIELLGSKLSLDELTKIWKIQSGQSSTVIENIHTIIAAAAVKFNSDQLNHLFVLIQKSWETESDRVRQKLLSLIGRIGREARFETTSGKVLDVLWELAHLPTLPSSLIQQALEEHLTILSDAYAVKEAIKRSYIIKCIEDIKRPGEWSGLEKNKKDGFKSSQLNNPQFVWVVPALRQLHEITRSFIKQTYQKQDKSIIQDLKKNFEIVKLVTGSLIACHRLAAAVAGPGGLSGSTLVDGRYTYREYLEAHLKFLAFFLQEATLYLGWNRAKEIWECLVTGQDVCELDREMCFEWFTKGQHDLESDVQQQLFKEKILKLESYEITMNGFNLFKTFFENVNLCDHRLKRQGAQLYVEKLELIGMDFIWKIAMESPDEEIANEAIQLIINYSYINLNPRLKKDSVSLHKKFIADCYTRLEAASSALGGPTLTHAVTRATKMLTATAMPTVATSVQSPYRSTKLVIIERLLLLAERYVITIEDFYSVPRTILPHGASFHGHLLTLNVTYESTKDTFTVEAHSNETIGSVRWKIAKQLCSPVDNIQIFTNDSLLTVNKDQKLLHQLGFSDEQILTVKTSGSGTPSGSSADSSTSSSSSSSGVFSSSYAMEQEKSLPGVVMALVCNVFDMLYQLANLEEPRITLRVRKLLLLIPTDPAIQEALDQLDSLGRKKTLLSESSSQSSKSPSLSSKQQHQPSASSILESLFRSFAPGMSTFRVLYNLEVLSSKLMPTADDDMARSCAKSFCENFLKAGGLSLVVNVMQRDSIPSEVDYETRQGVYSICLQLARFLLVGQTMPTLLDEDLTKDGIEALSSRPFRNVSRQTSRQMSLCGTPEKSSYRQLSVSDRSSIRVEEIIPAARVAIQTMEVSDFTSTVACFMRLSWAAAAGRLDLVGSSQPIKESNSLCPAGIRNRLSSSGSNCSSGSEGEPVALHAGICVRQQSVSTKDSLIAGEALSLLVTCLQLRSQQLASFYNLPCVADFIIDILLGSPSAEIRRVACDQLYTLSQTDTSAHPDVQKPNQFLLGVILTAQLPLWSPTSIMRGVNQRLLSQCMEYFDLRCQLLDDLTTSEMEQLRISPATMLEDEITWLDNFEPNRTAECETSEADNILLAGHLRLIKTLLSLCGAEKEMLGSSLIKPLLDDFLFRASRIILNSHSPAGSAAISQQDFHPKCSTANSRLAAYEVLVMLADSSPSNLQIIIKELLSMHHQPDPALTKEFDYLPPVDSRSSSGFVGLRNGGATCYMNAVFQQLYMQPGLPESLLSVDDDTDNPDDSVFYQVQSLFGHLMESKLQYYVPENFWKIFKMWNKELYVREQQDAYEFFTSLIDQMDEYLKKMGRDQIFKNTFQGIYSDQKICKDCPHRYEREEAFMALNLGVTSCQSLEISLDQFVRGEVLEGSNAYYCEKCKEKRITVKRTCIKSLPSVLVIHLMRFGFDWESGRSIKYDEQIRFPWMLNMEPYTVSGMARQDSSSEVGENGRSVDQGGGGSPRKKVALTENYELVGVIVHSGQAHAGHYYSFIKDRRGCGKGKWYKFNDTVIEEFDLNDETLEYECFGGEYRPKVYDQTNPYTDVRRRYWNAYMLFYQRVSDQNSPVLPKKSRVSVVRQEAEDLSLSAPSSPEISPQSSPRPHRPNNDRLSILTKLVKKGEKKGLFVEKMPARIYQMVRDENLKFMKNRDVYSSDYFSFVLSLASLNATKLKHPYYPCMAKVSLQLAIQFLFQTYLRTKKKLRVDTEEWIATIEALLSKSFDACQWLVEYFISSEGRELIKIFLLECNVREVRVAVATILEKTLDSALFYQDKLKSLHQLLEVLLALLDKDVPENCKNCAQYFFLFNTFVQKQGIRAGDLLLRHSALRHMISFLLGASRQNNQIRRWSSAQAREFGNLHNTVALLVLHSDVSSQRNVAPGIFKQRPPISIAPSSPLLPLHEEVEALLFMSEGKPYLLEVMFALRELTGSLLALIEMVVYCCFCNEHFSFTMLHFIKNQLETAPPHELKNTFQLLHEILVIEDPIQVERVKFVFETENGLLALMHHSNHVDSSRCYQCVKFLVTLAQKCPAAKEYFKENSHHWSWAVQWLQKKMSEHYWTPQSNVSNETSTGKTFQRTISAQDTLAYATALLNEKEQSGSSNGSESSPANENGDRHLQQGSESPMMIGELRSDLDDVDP
Summary of the method: as §1

USP25 = target: T3, USP25 (UniProt Q9UHP3)
T3 sequence (whole entry): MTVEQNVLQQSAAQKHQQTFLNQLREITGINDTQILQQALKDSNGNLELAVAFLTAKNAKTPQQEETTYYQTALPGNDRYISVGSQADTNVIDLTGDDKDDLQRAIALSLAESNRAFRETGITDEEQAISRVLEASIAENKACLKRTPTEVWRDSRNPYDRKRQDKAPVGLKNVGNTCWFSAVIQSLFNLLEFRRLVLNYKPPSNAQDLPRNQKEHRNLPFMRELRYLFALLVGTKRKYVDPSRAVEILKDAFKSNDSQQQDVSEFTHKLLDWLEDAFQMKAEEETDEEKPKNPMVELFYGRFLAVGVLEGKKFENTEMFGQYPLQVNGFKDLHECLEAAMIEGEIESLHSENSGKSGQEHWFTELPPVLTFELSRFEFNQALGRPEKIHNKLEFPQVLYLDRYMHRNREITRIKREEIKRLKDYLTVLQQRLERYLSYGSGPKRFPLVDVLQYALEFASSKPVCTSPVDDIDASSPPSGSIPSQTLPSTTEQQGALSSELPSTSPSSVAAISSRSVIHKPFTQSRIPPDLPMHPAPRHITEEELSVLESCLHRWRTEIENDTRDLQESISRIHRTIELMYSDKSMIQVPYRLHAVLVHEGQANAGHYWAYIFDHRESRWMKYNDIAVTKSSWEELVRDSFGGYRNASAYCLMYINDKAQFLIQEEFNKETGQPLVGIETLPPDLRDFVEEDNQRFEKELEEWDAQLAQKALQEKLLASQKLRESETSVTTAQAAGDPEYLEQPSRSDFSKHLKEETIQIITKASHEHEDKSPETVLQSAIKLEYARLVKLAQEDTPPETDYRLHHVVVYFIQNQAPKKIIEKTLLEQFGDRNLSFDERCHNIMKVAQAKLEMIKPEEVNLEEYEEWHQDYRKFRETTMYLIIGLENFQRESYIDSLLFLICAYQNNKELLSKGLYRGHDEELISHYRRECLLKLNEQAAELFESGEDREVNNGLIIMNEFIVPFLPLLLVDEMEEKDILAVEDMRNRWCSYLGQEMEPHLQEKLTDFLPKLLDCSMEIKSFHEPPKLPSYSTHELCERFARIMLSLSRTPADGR
Summary of the method: as §1

USP28 = target: T4, USP28 (UniProt Q96RU2)
T4 sequence (whole entry): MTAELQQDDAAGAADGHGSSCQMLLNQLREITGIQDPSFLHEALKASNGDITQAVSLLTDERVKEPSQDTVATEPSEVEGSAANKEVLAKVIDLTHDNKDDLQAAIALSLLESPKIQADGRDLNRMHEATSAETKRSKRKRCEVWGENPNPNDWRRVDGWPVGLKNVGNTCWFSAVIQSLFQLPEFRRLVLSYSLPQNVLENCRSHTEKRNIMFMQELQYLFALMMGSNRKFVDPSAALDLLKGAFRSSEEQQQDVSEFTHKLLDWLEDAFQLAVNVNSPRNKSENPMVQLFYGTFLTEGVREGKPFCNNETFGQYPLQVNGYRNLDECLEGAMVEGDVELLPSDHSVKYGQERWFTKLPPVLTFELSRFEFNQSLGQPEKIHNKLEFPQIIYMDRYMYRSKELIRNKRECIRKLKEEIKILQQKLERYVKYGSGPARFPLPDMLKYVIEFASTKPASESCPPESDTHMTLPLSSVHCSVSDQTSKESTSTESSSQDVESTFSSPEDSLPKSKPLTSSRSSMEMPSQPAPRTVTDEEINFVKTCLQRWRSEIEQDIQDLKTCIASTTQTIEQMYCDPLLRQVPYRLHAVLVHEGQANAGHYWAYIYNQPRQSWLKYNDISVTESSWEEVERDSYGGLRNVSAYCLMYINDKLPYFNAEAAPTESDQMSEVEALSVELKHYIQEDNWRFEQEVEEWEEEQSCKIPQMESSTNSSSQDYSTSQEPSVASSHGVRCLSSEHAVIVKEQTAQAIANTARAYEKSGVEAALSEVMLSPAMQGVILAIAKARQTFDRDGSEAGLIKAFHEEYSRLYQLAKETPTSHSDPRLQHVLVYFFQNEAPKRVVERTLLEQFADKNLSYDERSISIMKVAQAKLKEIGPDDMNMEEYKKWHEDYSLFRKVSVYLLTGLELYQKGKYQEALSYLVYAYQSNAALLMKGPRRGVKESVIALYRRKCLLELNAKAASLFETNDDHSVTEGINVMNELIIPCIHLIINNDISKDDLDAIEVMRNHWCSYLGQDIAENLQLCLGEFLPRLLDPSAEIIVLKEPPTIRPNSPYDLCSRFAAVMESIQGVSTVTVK
Summary of the method: as §1

Measured: log2 ratio of Biotin-Ahx-Ub-VS probe labelling

Cc1cccc(C)c1NC(=O)CCl
inactive: USP19 -0.0774 | USP22 0.0867 | USP24 -0.266 | USP25 -0.436 | USP28 -0.794
